High-throughput results: PubChem, National Center for Advancing Translational Sciences (NCATS)
Shown are actives, neighbours in structure and some others; about 9.4% of the full set was active somewhere.
NPC1 promoter act – qHTS Assay for NPC1 Promoter Activators; Huh7 NPC1 promoter luciferase reporter, 24 h; Potency, µM (doses to about 9.22 µM), for inactives: top-dose activation, actives largely listed as activators; 320,000 compounds, 2.4% hits; AID 485313, 2010; note: % of control where 0% means no effect; nearly all actives have a fitted effect of over 60% in size
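Compounds in DMSO were transferred onto Huh7 NPC1-luciferase reporter cells pre-incubated 2 h; after 24 h at 37 °C, Amplite reagent was dispensed and luminescence recorded 10 min later.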
ELG1 repair inh – qHTS screen for small molecules that inhibit ELG1-dependent DNA repair in human embryonic kidney (HEK293T) cells expressing luciferase-tagged ELG1 | HEK293T ELG1-luciferase reporter, luminescence, 16 h; DNA damage induced by 5-fluorouridine | Potency, µM (top dose mostly 46.1 µM), for the others: top-dose activity change, negative = inhibition, usual class: inhibitors | 330,000 compounds, 2.3% hits | AID 504467, 2011; note: % is set by controls: 0 for no effect and ±100 for the full control effect; nearly all actives have a fitted effect of over 55% in size
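DMSO vehicle served as the neutral condition. Each well held 2,000 cells given 5-fluorouridine plus compound; after 16 hr at 37 °C/5% CO2, ONE-Glo was added and luciferase measured 30 min later.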
FLuc modulator – qHTS profiling assay for firefly luciferase inhibitor/activator using purifed enzyme and Km concentrations of substrates (counterscreen for miR-21 project); 360,000 compounds, 6.9% hits; Luciferin 4-monooxygenase (Photinus pyralis), P08659; Potency, µM (series often up to 57.5 µM), inactives show at the highest dose activity change, negative = inhibition, actives largely listed as inhibitors; AID 588342, 2011; purified FLuc, Km substrates, luminescence inhibition;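 note: plate controls were vehicle for no effect and reference inhibitor for full effect; nearly all actives have a fitted effect of over 55% in size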
Target sequence (P08659 whole entry, looked up): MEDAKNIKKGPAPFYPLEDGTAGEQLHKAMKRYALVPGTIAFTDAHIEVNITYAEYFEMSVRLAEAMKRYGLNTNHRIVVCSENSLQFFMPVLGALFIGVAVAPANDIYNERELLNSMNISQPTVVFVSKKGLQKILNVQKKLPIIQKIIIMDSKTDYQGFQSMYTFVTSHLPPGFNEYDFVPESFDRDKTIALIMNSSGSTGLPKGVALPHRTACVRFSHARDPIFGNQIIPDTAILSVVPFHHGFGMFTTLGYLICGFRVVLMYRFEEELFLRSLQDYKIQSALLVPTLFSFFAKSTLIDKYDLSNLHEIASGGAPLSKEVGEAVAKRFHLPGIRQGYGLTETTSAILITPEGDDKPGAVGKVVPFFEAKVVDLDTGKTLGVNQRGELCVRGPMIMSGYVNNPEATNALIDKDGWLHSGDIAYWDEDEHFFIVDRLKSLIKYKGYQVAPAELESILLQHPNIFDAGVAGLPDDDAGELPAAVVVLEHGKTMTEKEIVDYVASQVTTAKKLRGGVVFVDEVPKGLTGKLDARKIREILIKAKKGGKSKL
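Purified P. pyralis luciferase (10nM final) with 10uM D-luciferin and 10uM ATP (Km levels) in 50mM Tris acetate pH 7.5, 10mM Mg acetate, 0.01% Tween-20, 0.05% BSA; qHTS 6-point titration, ~60 µM downward; luminescence read.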
SMN2 splice up – qHTS Assay for Enhancers of SMN2 Splice Variant Expression | AID 1458, 2008 | HEK293 SMN2-luciferase splicing reporter, luminescence, 30-36 h | 210,000 compounds, 2.8% hits | Potency, µM (doses to about 46.1 µM), for inactives: at the top dose activity change, positive = activation, most hits filed as activators; note: % of control where 0% means no effect; nearly all actives have a fitted effect of over 55% in size
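qHTS luciferase splicing reporter: luminescence rises when SMN2 exon 7 is included in transfected HEK293 cells. Compound exposure lasted 30-36 h at 37C, with 4.5 mM final sodium butyrate as control, followed by a ONE-Glo read.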
Rab9 prom act – qHTS Assay for Rab9 Promoter Activators; Huh7 Rab9 promoter-luciferase reporter, luminescence, 24 h; Potency, µM (series often up to 9.22 µM), without a hit: at the top dose activation, negative = inhibition, most hits filed as activators; 320,000 compounds, 2.8% hits; AID 485297, 2010; note: % of control where 0% means no effect; nearly all actives have a fitted effect of over 60% in size
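Cell-based reporter: Huh7 stable for Rab9 promoter-driven luciferase, plated in reduced-serum medium with 10% FBS at 1500 cells/well, compound-treated 24 h at 37 °C, luminescence read after 10 min reagent.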
ELG1 genotoxic – qHTS screen for small molecules that induce genotoxicity in human embryonic kidney (HEK293T) cells expressing luciferase-tagged ELG1; HEK293T ELG1-luciferase reporter, luminescence, 16 h; Potency, µM (series often up to 46 µM), without a hit: top-dose activity change, positive = activation, actives largely listed as activators; 330,000 compounds, 1.3% hits; note: % of control where 0% means no effect; nearly all actives have a fitted effect of over 60% in size
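Cells (2,000/well) expressing the ELG1-luciferase fusion are dosed by pin tool and kept 16 hr at 37 °C, 5% CO2. Signal comes from ONE-Glo luciferase reagent after 30 min at room temperature.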
* = called active by the depositor; [ ] = dose if it differs, or a comment. Calls come from the whole dose curve; as a rule, active = well fitted curve in the direction sought with a large enough effect; inconclusive = small, poorly fitted or top-dose-only effect, or another doubt; inactive = no such curve, though single readings can be large; an effect the other way counts as inactive or inconclusive. Potency is the fitted concentration of half-maximal effect.

What do the screens show for `O=C(c1cc(-c2ccc(Cl)c(Cl)c2)on1)N1CCCC1`?
NPC1 promoter act: 3.5µM*; ELG1 repair inh: inconclusive; FLuc modulator: -17%; SMN2 splice up: 11µM*; Rab9 prom act: 2.2µM*; ELG1 genotoxic: inconclusive

How did Cc1ccc(N2CC(NC(=O)c3ccc(S(=O)(=O)N4CCCC4)cc3)CC2=O)cc1C (configuration not stated) do in these assays?
FLuc modulator: -4%

How did CNS(=O)(=O)c1cc(-c2nnc(Nc3cc(C)ccc3C)c3ccccc23)ccc1C do in these assays?
FLuc modulator: -8%; SMN2 splice up: -14%

What do the screens show for `CCN1C(=O)/C(=C/C=C2/CCCN2C)OC1=S`?
NPC1 promoter act: 3.2µM*; ELG1 repair inh: inconclusive; FLuc modulator: inconclusive; Rab9 prom act: inconclusive; ELG1 genotoxic: inconclusive

How did CC(C)(C)OC(=O)NCC12C=CC(O1)C1C(=O)N(Cc3ccccc3)C(=O)C12 (configuration not stated) do in these assays?
NPC1 promoter act: -6%; ELG1 repair inh: 23µM*; FLuc modulator: 1%; SMN2 splice up: -24%; Rab9 prom act: 0%; ELG1 genotoxic: -12%

Results for O=C(Nc1cccc(-c2nc3ccccc3[nH]2)c1)c1ccccn1 ?
NPC1 promoter act: 14%; ELG1 repair inh: -10%; FLuc modulator: 13µM*; Rab9 prom act: 16%; ELG1 genotoxic: -19%

What do the screens show for `O=C(O)C1=C/C(=C(/c2ccccc2)c2cc(C(=O)O)c(O)c3ccccc23)c2ccccc2C1=O`?
SMN2 splice up: -3%[9.22 µM]

How did CS/C(N)=N/N=C/c1ccc([N+](=O)[O-])cc1 do in these assays?
NPC1 promoter act: 2.8µM*; ELG1 repair inh: inconclusive; FLuc modulator: 21µM*; SMN2 splice up: 7%; Rab9 prom act: inconclusive; ELG1 genotoxic: inconclusive

What do the screens show for `CCC(Oc1ccccc1)C(=O)Nc1ccc(-c2nnc(-c3ccco3)o2)cc1` (configuration not stated)?
NPC1 promoter act: inconclusive; ELG1 repair inh: inconclusive; FLuc modulator: -12%; SMN2 splice up: 11µM*; Rab9 prom act: inconclusive; ELG1 genotoxic: 11%

Results for CCn1c(-c2sc(-c3ccccc3)nc2C)n[nH]c1=S ?
NPC1 promoter act: 2%; ELG1 repair inh: 14%; FLuc modulator: -9%; SMN2 splice up: 5%; Rab9 prom act: -2%; ELG1 genotoxic: 0%

Results for COc1ccc(C(=O)Nc2sc(C)c(-c3ccccc3)c2C#N)cc1OC ?
NPC1 promoter act: 7%; ELG1 repair inh: 26µM*; FLuc modulator: inconclusive; SMN2 splice up: -10%; Rab9 prom act: 23%; ELG1 genotoxic: 1%

What do the screens show for `Cc1ccc(OCC(=O)N(Cc2ccco2)Cc2ccco2)cc1C`?
FLuc modulator: -18%; SMN2 splice up: -6%

Results for O=C(Cn1ccc(C(F)(F)F)n1)N/N=C/c1ccc2c(c1)OCO2 ?
NPC1 promoter act: 23%; ELG1 repair inh: inconclusive; FLuc modulator: 19µM*; Rab9 prom act: 6%; ELG1 genotoxic: inconclusive

What do the screens show for `O=C(Cn1nnc(-c2ccccc2)n1)OCc1ccccc1`?
NPC1 promoter act: 2%; ELG1 repair inh: -2%; FLuc modulator: inconclusive; SMN2 splice up: -3%; Rab9 prom act: 0%; ELG1 genotoxic: -1%
